Screens (PubChem BioAssay)
CYP2C19 activ – activators of human cytochrome P450 2C19; P33261; recombinant CYP2C19, luciferin-H EGE luminescence; hits give high values; 0 = fully inhibited enzyme, 1 = untreated enzyme; activation factor at 5 µM; 96,000 tested, under 10 active; AID 1025;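 active means activation factor of at least 2 at 5 µM in the primary screen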;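 further: 0 = wells with 2.5 mM tranylcypromine and 1 = vehicle-only wells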
Target sequence (P33261 whole entry, looked up): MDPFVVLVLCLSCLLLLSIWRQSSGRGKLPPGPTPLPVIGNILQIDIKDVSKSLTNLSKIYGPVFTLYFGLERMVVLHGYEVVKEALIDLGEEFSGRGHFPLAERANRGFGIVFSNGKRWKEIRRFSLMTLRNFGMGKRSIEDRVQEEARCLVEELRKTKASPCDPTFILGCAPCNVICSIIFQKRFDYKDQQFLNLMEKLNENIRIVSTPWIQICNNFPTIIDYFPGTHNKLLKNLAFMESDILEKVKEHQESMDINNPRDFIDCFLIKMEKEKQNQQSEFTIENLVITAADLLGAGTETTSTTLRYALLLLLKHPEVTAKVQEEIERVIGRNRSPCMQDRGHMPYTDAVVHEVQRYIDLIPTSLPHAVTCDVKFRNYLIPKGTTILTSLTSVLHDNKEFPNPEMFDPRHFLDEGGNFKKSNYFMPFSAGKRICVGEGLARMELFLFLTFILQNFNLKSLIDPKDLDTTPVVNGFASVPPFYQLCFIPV
CYP2C19 inh – blocks human cytochrome P450 2C19. P33261. AID 778. CYP2C19 Supersomes, luciferin-H EGE luminescence, 30 min. inhibition, % at 5 µM. actives 21% (n = 96,000);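 active means CYP2C19 inhibition above a set limit at 5 µM in the primary screen, cut at about 50% in these data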;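 further: plate controls were negative control wells for no effect and 2.5 mM tranylcypromine positive control for full effect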
PostGolgi yeast – growth inhibition of a yeast mutant, post-Golgi transport screen. post-Golgi transport phenotypic cell assay. inhibition, % at 10 µM. actives 0.9% (n = 98,000). AID 739;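 further: yeast cells grown in 1536-well plates; yeast grown about 18 h at 30C before absorbance read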
PostGolgi ctrl – inhibits growth of the yeast control strain; efflux-deficient yeast background strain, growth absorbance A615, 16 h; inhibition, % at 10 µM; actives 5% (n = 98,000); AID 738
CYP2C9 act – increases human cytochrome P450 2C9 activity | recombinant CYP2C9, luciferin-H conversion, luminescence; hits give high values; factor 1 = untreated enzyme, 0 = blocked | activation factor at 5 µM | actives 1.4% (n = 96,000) | AID 1024;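 active means activation factor of 2 or more for CYP2C9 at a 5 µM dose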;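 further: 0 = sulfaphenazole-blocked wells and 1 = vehicle-only wells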
CYP2C9 inhib – human CYP2C9 inhibition; inhibition, % at 5 µM; AID 777; actives 20% (n = 96,000); CYP2C9 Supersomes, luciferin-H conversion, luminescence; P11712;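 active means blocking of liver enzyme CYP2C9 beyond about 50% at 5 µM, limit read from the data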
Starred values were filed as active, the others as inactive; . = not tested or not shown. Sampled rows, rich in hits. Any-hit rate of the full collection: about 32%. Unless noted, no stated cut-off is given here; in the data, active means inhibition above about 30%; inactive means the rest.

SMILES	CYP2C19 activ	CYP2C19 inh	PostGolgi yeast	PostGolgi ctrl	CYP2C9 act	CYP2C9 inhib
COCCNC(=O)c1ccc2c(c1)NC(=O)CS2	1.1	-12.8	0.5	0.4	1	0.2
Fc1ccc(NC(=S)Nc2ccc(F)c(Cl)c2)cc1Cl	0	97.5*	72.2*	65.2*	0.1	86.4*
COc1ccc(CCNC(=O)C2CCN(S(=O)(=O)c3ccc(-n4cnnn4)cc3)CC2)cc1OC	0.7	31.3	-13.9	0.0	0.7	29.4
COc1ccc(S(=O)(=O)N2CCOCC2)cc1Cl	0.4	58.9*	-6.6	1.0	3.3*	-234.2
COc1ccc(/C(C)=C2\SC(=S)N(CCC(=O)O)C2=O)cc1	1	-3.8	-3.4	12.6	0.9	8.8
O=C1CC(NCc2ccc3c(c2)OCO3)C(=O)N1CCc1ccccc1 (stereo not given)	0.3	75.0*	0.6	-5.1	0.5	47.3
Cc1ccc2[nH]cc(CCNC(=O)c3cccnc3)c2c1	0.1	87.8*	0.2	7.4	0.4	64.2*
Nc1ccccc1C(=O)NCc1ccccc1	1	-1.4	-8.3	-4.5	1	-0.1
COc1ccccc1C(=O)N/C(N)=N/c1nc2ccccc2o1	0.9	5.6	-0.3	5.8	1	1.3
COc1ccc(S(=O)(=O)N(C)c2ccc(C(N)=O)cc2)cc1	0.6	44.4	2.1	2.6	0.5	49.8
CCOC(=O)c1c(N)nn(C(=O)C(C)C)c1-c1ccccc1	0.3	69.1*	-3.5	11.9	0.6	40.7
CS(=O)(=O)N(CC(=O)NC1CCCC1)c1cccc(F)c1	0.7	29.0	-5.0	-12.9	0.9	9.1
O=S(=O)(Nc1ccc(N2CCOCC2)cc1)c1ccccc1	0	99.1*	-5.4	6.5	0.2	84.3*
O=C(COc1ccc2ccccc2c1)N1CCCC1	0.7	27.2	-3.0	8.2	1.1	-5.1
O=C(CSc1nc2ccccc2c(=O)[nH]1)Nc1ccc(S(=O)(=O)N2CCCC2)cc1	0.7	32.3	20.6	6.9	0	96.0*
Cc1noc(C)c1CSc1nnnn1-c1ccc(Cl)cc1	0	99.2*	17.8	30.2*	0.4	57.8*
CCN(CCCNC(=O)COc1cc(=O)n(C)c2ccccc12)c1cccc(C)c1	0.7	27.2	-6.5	8.1	0.9	10.6
O=C(O)CCc1nnc2n(Cc3ccc(F)cc3)c(=O)c3ccccc3n12	1	-2.0	43.8*	-4.2	1	-0.9
COc1cc(-c2nnc(SCC(=O)N(Cc3ccccc3)C(C)(C)C)o2)cc(OC)c1OC	0.1	85.4*	-4.9	6.2	0.8	15.8
COc1ccccc1N1CCN(C(=O)c2cc3cc(Br)ccc3oc2=O)CC1	0.4	59.2*	-14.7	21.0	0.9	14.1
CC1=C(C(=O)Nc2ccccc2)C2(CCCCC2)C(C#N)=C(S)N1	0.3	68.3*	8.8	10.4	0.2	83.6*
Clc1ccc2c(c1)CCc1cccnc1C2=C1CCNCC1	.	.	1.9	2.1	.	.
COc1ccccc1-c1c(C(F)(F)F)oc2cc(OC(=O)c3ccccc3[N+](=O)[O-])ccc2c1=O	0.5	54.8*	4.0	31.0*	0.4	62.2*
COc1cccc(CNC(=O)CSCc2cnn(-c3ccccc3)c2-n2cccc2)c1OC	0.1	93.8*	18.7	10.8	0	97.4*
CCOc1ccc2c(c1)s/c(=N\S(=O)(=O)c1ccc(OC)cc1)n2C(F)F	0.4	61.2*	11.2	16.7	0.6	44.9
SMILES	CYP2C19 activ	CYP2C19 inh	PostGolgi yeast	PostGolgi ctrl	CYP2C9 act	CYP2C9 inhib
Cc1ccccc1Nc1nc(N)nc(COC(=O)C(NC(=O)c2ccco2)C(C)C)n1 (stereo not given)	0.7	30.9	-0.8	7.1	0.4	58.9*
CC1CN=C(N(C(=O)Nc2ccccc2)c2ccc(S(=O)(=O)N3CCOCC3)cc2)S1 (stereo not given)	0.9	7.2	-3.6	8.0	0.5	45.9
COc1ccc(C(N)=O)cc1N	1	-4.5	-1.7	-2.9	0.9	5.7
Cc1cc(C)c(S(=O)(=O)N(CC(=O)NCc2cccnc2)C2CCCCC2)c(C)c1	0	99.2*	1.9	27.4	0.1	94.4*
Cc1c(CNC(=O)c2cnn3c2NC(c2ccc(Br)cc2)CC3C(F)(F)F)cnn1C (stereo not given)	0.5	45.7	-24.0	13.5	0.3	66.8*
O=C(c1ccccc1F)N1CCN(Cc2ccccc2F)CC1	0	95.9*	-2.6	9.9	0.4	59.2*
Cn1cnnc1SCc1ccc(-c2ccc(Br)cc2)o1	0.1	92.9*	0.4	9.7	0.4	56.1*
O=c1c2[nH]c3cccc(Cl)c3c2ncn1Cc1ccncc1	0.4	57.9*	3.1	15.7	0.5	51.5*
COC(=O)c1nn(-c2ccc3c(c2)CCN3C(C)=O)cc1O	0.3	67.5*	-2.6	7.3	0.9	10.2
FCCCOc1ccc(/C=N/OCc2ccc(Cl)cc2)cc1	0.9	7.0	-2.1	7.7	0.9	9.5
CCC(SC1=NCCS1)C(=O)Nc1nnc(-c2ccccc2OC)s1 (stereo not given)	1	-3.0	7.8	23.2	0.8	15.7
C=CCc1ccccc1OCC(=O)OCCNC(=O)c1cccnc1	0.9	9.7	-2.2	-0.9	0.8	17.5
Cc1ccc(/C(O)=C2\C(=O)C(=O)N(CC(C)O)C2c2cccc(F)c2)cc1 (stereo not given)	1.2	-21.4	4.9	-2.1	1	-3.6
CC(C)NC(=O)CCNS(=O)(=O)c1ccc(Br)cc1	0.5	50.1*	-1.3	0.0	1.8	-75.7
Cc1ccc2[nH]c(=O)c(NC(N)=S)nc2c1	1	1.2	9.5	4.6	1	2.6
COc1cc(C)c(Br)cc1S(=O)(=O)N1CCOCC1	.	.	1.1	-3.0	.	.
COC(=O)[C@H](C)NC(=O)Nc1cc(OC)ccc1OC	0.9	5.8	-5.1	6.3	1.1	-14.6
COc1ccccc1C(=O)OCc1c(F)cccc1Cl	0.3	72.7*	0.3	14.1	3.4*	-237.4
COc1ccc(CC(C)N2CCN(Cc3ccccc3)CC2)c(OC)c1 (stereo not given)	1.1	-6.5	8.1	2.2	1.1	-14.6
O=S(=O)(c1ccc(Oc2ccc(Br)cc2)cc1)N1CCOCC1	0.2	75.4*	15.8	62.7*	0.4	64.1*
OC(CNCc1ccco1)Cn1c2ccccc2c2ccccc21 (stereo not given)	0.4	64.9*	-8.1	-5.8	0.7	32.2
